Laboratory results reported in PubChem BioAssay AID449762 (Southern Research Specialized Biocontainment Screening …, 2010).
Out of some 330,000 compounds screened, about 1,900 (0.58%) were called active. Not shown: some 4% with an inconclusive outcome. These entries were drawn from the full list. Potency and affinity values are given separately. Values without a mark were called inactive. No stated cut-off is given here; in the data, inconclusive means inhibition above about 70% without an active follow-up result; inactive means below that.

test: M. tuberculosis growth inhibition, HTS (AID 449762);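 further: bacterial growth assessed after seven days of incubation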; details: M. tuberculosis H37Rv growth inhibition, 7H9 media; at 25 µM; hits give high values

Row | Structure (SMILES) | inhibition
1 | COC(=O)N/N=C\c1ccccc1OC/C=C/c1ccccc1 | 7.83%
2 | CCOc1ccc(-c2cc(C)[n+](CCN3CCOCC3)c(-c3ccc(OCC)cc3)c2)cc1 | 12.3%
3 | CCOc1ccc(-c2cc(C)[n+](CCO)c(-c3ccc(OCC)cc3)c2)cc1 | 4.23%
4 | COC(=O)/C(=C/Nc1ccccc1)[N+](=O)[O-] | -4.18%
5 | Cc1ccc(NC(=O)CS(=O)CC(=O)N(CC(=O)NC2CCCC2)c2ccc3c(c2)OCCO3)cc1 (configuration not stated) | -4.13%
6 | COc1ccc(CNCc2ccc3ccccc3c2)c(OC)c1 | 12.2%
7 | COc1cccc(CNCc2ccc(OC)cc2OC)c1 | 1.71%
8 | CCn1c2ccccc2c2cc(CN3CCN(S(=O)(=O)CC)CC3)ccc21 | 10.3%
9 | CCn1c2ccccc2c2cc(CN3CCN(S(C)(=O)=O)CC3)ccc21 | 7.91%
10 | CCn1cc(C(=O)N2CCCC(CO)(Cc3ccccc3C)C2)cn1 (configuration not stated) | 0.25%
11 | COc1cc2oc(=O)ccc2cc1[C@H](O)[C@@H](O)C(C)(C)O | -11.1%
12 | COc1ccc(-c2c[n+]3c(n2-c2ccccc2)CCCCC3)cc1 | -4.08%
13 | COc1ccc(-c2c[n+](CC(=O)c3ccccc3)c3n2CCCCC3)cc1 | 1.09%
14 | CSc1nn(-c2ccc(C(=O)OC(C(=O)NC(N)=O)C(C)C)cc2)c(=S)s1 (configuration not stated) | 50.6%
15 | CC(C)NC(=O)NC(=O)COC(=O)c1ccc(OC(F)(F)F)cc1 | 14.2%
16 | O=C(CN1CCN(S(=O)(=O)c2cccc(F)c2)CC1)NCC1(N2CCOCC2)CCCCC1 | 6.01%
17 | CC(C)(C)C(=O)Nc1cc(C(F)(F)F)ccc1-n1ccnc1 | -0.21%
18 | Fc1ccc(-n2c(Cn3nnc4ccccc43)n[nH]c2=S)cc1 | -5.75%
19 | COc1ccccc1NC(=O)c1ccc(NC(=O)CSc2nncn2C)cc1 | 7.82%
20 | COc1ccccc1NC(=O)CSc1nnnn1C | -4.82%
21 | COc1ccccc1NS(=O)(=O)c1ccc2ccccc2c1 | 7.83%
22 | CC1CCc2sc(C(=O)NCc3ccccn3)cc2C1 (configuration not stated) | 4.08%
23 | O=C(Nc1cccc2ccccc12)c1ccc([N+](=O)[O-])cc1 | 5.16%

Row | Structure (SMILES) | inhibition
24 | CCOC(=O)C1CCCCN1S(=O)(=O)c1cc2c(cc1C)NC(=O)CO2 (configuration not stated) | -3.9%
25 | CCN(C(=O)Cn1ccc(C(F)(F)F)n1)c1c(N)n(Cc2ccccc2)c(=O)[nH]c1=O | -10%
26 | O=C(COc1ccc([N+](=O)[O-])cc1)NNC(=S)NC(=O)c1ccc(Br)cc1 | 10.5%
27 | Cc1ccc(S(=O)(=O)N(C)c2ccc(OCC(=O)OCc3c(C)noc3C)cc2)cc1 | 47.9%
28 | Cc1ccc(S(=O)(=O)N(C)c2ccc(OCC(=O)OCC(=O)N(CC#N)c3ccccc3)cc2)cc1 | 15.9%
29 | COc1ccc2[nH]cc(C3=CCNCC3)c2c1 | 67.9%
30 | CN1CC=C(c2c[nH]c3ccccc23)CC1 | -13.7%
31 | CCOc1cc(C2C3=C(CC(C)(C)CC3=O)N(CCCOC)C3=C2C(=O)CC(C)(C)C3)ccc1OC | 1.22%
32 | CC(=O)Nc1ccc2c(c1)nc1n2CCOC1 | 8.99%
33 | Cc1ccc(N(CC(=O)Nc2cc(Cl)ccc2Oc2ccccc2)S(C)(=O)=O)cc1C | 13.8%
34 | Cc1nn(-c2ccccc2)c(N)c1N=Nc1ccc2ccccc2c1 | 56.7%
35 | Cc1nn(-c2ccccc2)c(N)c1N=Nc1ccccc1 | -2.88%
36 | O=c1c2sccc2nc(SCc2ccc([N+](=O)[O-])cc2)n1Cc1ccccn1 | 4.82%
37 | O=C(CSc1nnnn1-c1ccc2c(c1)OCCO2)N1CCc2ccccc21 | 5.18%
38 | O=C(CCc1n[nH]c(=O)[nH]c1=O)N1CCOCC1 | -14.1%
39 | CCCNC(=O)c1cccc(COc2ccccc2OC)c1 | 3.61%
40 | Cc1nc2ccccn2c(=O)c1CCN1CCC(C(=O)c2ccc(F)cc2)CC1 | -4.74%
41 | Cc1nc2sccn2c(=O)c1S(=O)(=O)N1CCN(c2ccc(F)cc2)CC1 | 8.78%
42 | CCCNC(=S)N(Cc1cc2cc(C)ccc2n2nnnc12)CC(C)(C)CN(C)C | 18.8%
43 | CSCC[C@H](NC(=O)OC(C)(C)C)C(=O)NCC1CCC(C(=O)N[C@@H](Cc2ccccc2)C(=O)O)CC1 (some centres not stated) | 2.33%
44 | CNCCNC[C@H](Cc1cccc2ccccc12)NCCc1ccccc1 | -2.82%
45 | C=CCOc1ccccc1CNCCNC(=O)c1nonc1N | -4.17%
46 | CCCCCOC(=O)Cn1c(SCC(=O)Nc2ccccc2)nc2c1c(=O)[nH]c(=O)n2C | -7.54%

Row | Structure (SMILES) | inhibition
47 | O=C(c1cc([N+](=O)[O-])ccc1N1CCOCC1)N1CCN(S(=O)(=O)c2ccc(F)cc2)CC1 | -2.15%
48 | C/C(=N\NC(=O)c1cc2ccccc2cc1O)c1cccs1 | -0.54%
49 | C/C(=N/NC(=O)c1cc2ccccc2cc1O)c1ccco1 | 66.3%
50 | N#CCCN(C(=O)COC(=O)c1nc(Cl)ccc1Cl)c1ccccc1 | -6.38%
51 | C=CCn1c(C(C)NC(=O)c2cccs2)n[nH]c1=S (configuration not stated) | -3.28%
52 | OCCCNc1nccc(-c2cc(Nc3cccc(Cl)c3)ncn2)n1 | 5.56%
53 | CCC(C)Oc1cc(-c2ccnc(Nc3cccc(Cl)c3)n2)ccn1 (configuration not stated) | 63.7%
54 | Cc1ccc(-c2nnn(CC(=O)N(c3cccc(F)c3)C(C(=O)NC3CCCC3)c3ccncc3)n2)o1 (configuration not stated) | 0.25%
55 | COCCCNC(=O)CSc1ccc(Cl)cc1 | -2.16%
56 | CCN(c1ccccc1)S(=O)(=O)c1ccc(OC)c(N=N/C(C(=O)Nc2ccccc2)=C(/C)O)c1 | 10.8%
57 | O=C(NCC(c1ccco1)N1CCOCC1)c1cccc([N+](=O)[O-])c1 (configuration not stated) | 1.76%
58 | CC(C)NCC(O)COC1CCC(C(C)(C)C)CC1 (configuration not stated) | -7.84%
59 | CC[C@H](C)[C@@H](CN[C@H](CCCCNC)CNC)NCC1CCCC1 | 4.48%
60 | Cc1ccc(C2C3=C(CC(C)(C)CC3=O)OC3=C2C(=O)CC(C)(C)C3)cc1 | -4.24%
61 | Cc1onc(-c2ccccc2)c1C(=O)OCC(=O)N1CCC(C)CC1 | -0.29%
62 | CSc1nnc(C)c(/C=C/NOCc2ccc(Cl)cc2)n1 | -4.59%
63 | CCc1ccc2c(c1)cc(CN(C(=S)Nc1ccc(Cl)cc1)C1CC1)c1nnnn12 | -13.5%
64 | Cn1cnc2cc(NCc3cccs3)ccc21 | 2.02%
65 | Cc1ccccc1-n1cnc2cc(NCc3cccs3)ccc21 | 59.7%
66 | CCn1c(SC(C)C(=O)N2CCOCC2)nc2sc(C)c(C)c2c1=O (configuration not stated) | -0.24%
67 | CCC(C)[C@H](NC(=O)C1CC(=O)N(c2ccc3c(c2)OCCO3)C1)C(=O)NC1CCCC1 (some centres not stated) | -2.76%
68 | CN(CCC#N)C(=O)COC(=O)c1ccc2c(c1)C(=O)N(C1CCCCC1)C2=O | 11.1%
69 | O=C(O)COc1ccc(NC(=O)c2ccc3c(c2)C(=O)N(C2CCCCC2)C3=O)cc1 | -5.81%

Row | Structure (SMILES) | inhibition
70 | CCC(=O)Nc1ccc2c(c1)C(=O)N(C1CCCCC1)C2=O | 12.2%
71 | COC(=O)c1ccc2c(c1)C(=O)N(C1CCCCC1)C2=O | 48.9%
72 | Clc1cccc(C2CCN(Cc3nc(CC4CC4)no3)C2)c1 (configuration not stated) | 16.3%
73 | COc1ccc(NCc2nnc(SCc3ccc(Cl)cc3)n2-c2ccccc2)cc1 | -5.4%
74 | CCOC(=O)CSc1nnc(CNc2cccc(Cl)c2)n1-c1ccccc1 | -7.68%
75 | Cc1ccccc1S(=O)(=O)Cc1ccc(C(=O)NCCCOC(C)C)o1 | 2.68%
76 | CN(CC(=O)Nc1ccccc1Cl)C(=O)COC(=O)c1ccc(=O)n(Cc2ccccc2)n1 | 0.91%
77 | CC(=O)N(Cc1nc2sc(C)c(C)c2c(=O)[nH]1)C1CCCC1 | -3.15%
78 | Cc1sc2nc(CN(C(=O)NC3CCCCC3)C3CCCCC3)[nH]c(=O)c2c1C | 26.1%
79 | O=C(Cc1ccc(F)cc1)N(c1ccccc1)C1C=CS(=O)(=O)C1 (configuration not stated) | -6.47%
80 | CCn1cc(C2C(C(=O)Nc3cc(C)ccn3)=C(C)NC3=C2C(=O)CC(C)(C)C3)c(C)n1 (configuration not stated) | 1.96%
81 | CCCCCCn1c(=O)c(C(=O)Nc2ncccc2O)c(O)c2ccccc21 | 13.4%
82 | CCCn1c(=O)c(C(=O)Nc2ncccc2C)c(O)c2ccccc21 | 18.3%
83 | CC1(C)CC(=O)C(N=Nc2cccc([N+](=O)[O-])c2)=C(O)C1 | 0.73%
84 | CCN(N=Nc1cccc([N+](=O)[O-])c1)c1cccc([N+](=O)[O-])c1 | 4.11%
85 | COc1ccc(CCN2C(=O)CSC2c2ccc(F)cc2)cc1 (configuration not stated) | -7.99%
86 | Cc1ccc(S(=O)(=O)N(C)c2ccc(C(=O)Nc3ccccn3)cc2)cc1 | 27.5%
87 | COc1ccc(-c2sc3ccc(N4CCOCC4)cc3c2-c2ccc(OC)c(F)c2)cc1 | -0.65%
88 | Cc1nc(SCc2nc3ccccc3[nH]2)c2oc3cc(Br)ccc3c2n1 | 0.43%
89 | Cc1cc(NC(=O)Cn2ccsc2=N)c([N+](=O)[O-])cc1C | -4.45%
90 | N=c1sccn1CC(=O)Nc1ccc(Cl)cc1[N+](=O)[O-] | -3.88%
91 | CC(Oc1ccccc1)C(=O)N1CCC2(CC1)Oc1ccc(Cl)cc1C(=O)C21CC(c2ccccc2)=NO1 (configuration not stated) | 23.6%
92 | CC(C)C(=O)N1CCC2(CC1)Oc1ccc(Cl)cc1C(=O)C21CC(c2cccnc2)=NO1 (configuration not stated) | 1.87%
